Data reported in PubChem BioAssay (NCI).
Compounds without any hit were thinned out: in the full panel of roughly 83,000, 20% have a hit.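 Values shown are percent growth following 48 h exposure of cells in 96-well plates to a single concentration of compound; below 10 was considered active.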 Activity calls are given as the source filed them.

Key:
Assay in all cases: NCI-60 one-dose screen, 48 h (100 = growth as untreated, 0 = no growth, -100 = all killed)
Settings in all cases: 10 µM unless noted
[1] = system: NCI-H23 lung
[2] = system: NCI-H226 lung
[3] = system: NCI-H322M lung
[4] = system: HOP-62 NSCLC
[5] = system: NCI-H460 lung
[6] = system: HOP-92 NSCLC
[7] = system: NCI-H522 lung
[8] = system: A549/ATCC NSCLC
[9] = system: 786-0 renal
[10] = system: COLO 205 colon
[11] = system: DU-145 prostate
[12] = system: K-562 leukemia
[13] = system: MALME-3M melanoma
[14] = system: MDA-MB-231 breast
[15] = system: RXF 393 renal
[16] = system: SF-268 CNS
[17] = system: SF-295 CNS
[18] = system: SF-539 CNS
[19] = system: UACC-257 melanoma
[20] = system: M14 melanoma

Measured: growth

Cc1ccc(-c2nc(N3CCNCC3)c3oc(-c4ccccc4)nc3n2)cc1
inactive: [1] 35.3% | [2] 110% | [19] 91.2%
active: [3] -78.5% | [4] -6.18% | [5] -72.5% | [6] -25.6% | [7] -81.8% | [8] 3.88% | [9] -87.8% | [10] -91.1% | [11] -93.1% | [12] -73.3% | [13] -29.5% | [14] -79.2% | [15] -74.1% | [16] 7.93% | [17] -23.2% | [18] -91% | [20] -92.3%

CC(C)(C)[Si](C)(C)O[C@H]1C(=O)C=CN2CC=C[C@@H]12
inactive: [1] 93.3% [100 µM] | [2] 94.4% [100 µM] | [3] 104% [100 µM] | [4] 111% [100 µM] | [5] 103% [100 µM] | [6] 93.9% [100 µM] | [7] 91.7% [100 µM] | [8] 110% [100 µM] | [9] 105% [100 µM] | [10] 122% [100 µM] | [11] 108% [100 µM] | [12] 105% [100 µM] | [13] 106% [100 µM] | [14] 105% [100 µM] | [15] 109% [100 µM] | [16] 101% [100 µM] | [17] 94.1% [100 µM] | [18] 99.4% [100 µM] | [19] 93.6% [100 µM] | [20] 108% [100 µM]

CC(O)c1cnc(/C=C2\SC(=S)N(Cc3ccccc3)C2=O)s1 (stereo not given)
active: [7] 0.337%
inactive: [1] 99.7% | [2] 90.3% | [3] 87.8% | [4] 39% | [5] 96.8% | [6] 43.7% | [8] 66.7% | [9] 59.2% | [10] 35.7% | [11] 53.2% | [12] 18% | [13] 90.8% | [14] 84.9% | [15] 73.6% | [16] 84.3% | [17] 102% | [18] 91.9% | [19] 72.8% | [20] 66.5%

Cc1nc2sc(C(=O)Nc3cccc(Cl)c3C)c(N)c2cc1C(=O)c1ccccc1
inactive: [1] 34.4% | [3] 49.8% | [4] 21.2% | [6] 41.6% | [8] 19.9% | [9] 32.8% | [11] 11% | [12] 13.5% | [13] 25% | [14] 39% | [16] 29.2% | [19] 63.3%
active: [2] 5.27% | [5] 7.35% | [7] 5.64% | [10] -36% | [15] 3.56% | [17] 1.83% | [18] -7.44% | [20] 6.11%

O=C(Cc1ccccc1)Nc1nc(O)c(/C=C2\C(=O)C=Cc3ccccc32)s1
inactive: [1] 90.7% | [2] 100% | [3] 98.2% | [4] 107% | [5] 99.4% | [6] 85.2% | [7] 90.5% | [8] 101% | [9] 102% | [10] 111% | [11] 104% | [12] 100% | [13] 106% | [14] 98.1% | [15] 111% | [16] 99.2% | [17] 103% | [18] 102% | [19] 106% | [20] 89.7%

O=C1CNC(c2ccccc2)C(c2ccccc2)N1 (stereo not given)
inactive: [1] 85.2% | [2] 99.4% | [3] 103% | [4] 121% | [5] 103% | [6] 86.3% | [7] 88.6% | [8] 93.5% | [9] 92.4% | [10] 115% | [11] 102% | [12] 120% | [13] 86.9% | [14] 100% | [15] 98.3% | [16] 110% | [17] 109% | [18] 100% | [19] 102% | [20] 97.4%

C=C1C(=O)O[C@H]2[C@H]1CC/C(COC(=O)CSCCSCC(=O)OC/C1=C/CC[C@@]3(C)O[C@H]3[C@H]3OC(=O)C(=C)[C@@H]3CC1)=C\CC[C@@]1(C)O[C@@H]21
active: [2] 8.95% | [6] -0.141% | [7] -76.2% | [9] -24.2% | [10] -37.7% | [12] 1.81% | [13] -8.71% | [14] -37.2% | [15] -85.1% | [18] 1.67% | [20] 3.06%
inactive: [1] 40.6% | [3] 77.2% | [4] 81.2% | [5] 22.1% | [8] 69.5% | [11] 32.3% | [16] 16.7% | [17] 67.2% | [19] 49.9%

CCN(CC)CCOc1ccc(C(=C(C)c2ccc(Cl)cc2)c2ccc(OCCN(CC)CC)cc2)cc1
inactive: [2] 103%
active: [1] 3.75% | [3] -29.9% | [4] -61.5% | [5] -76.6% | [6] 6.28% | [7] -67.2% | [8] -68.9% | [9] -97.6% | [10] -68.7% | [11] -36.4% | [12] -37.2% | [13] -84.1% | [14] -84.9% | [15] -73.7% | [16] -37.9% | [17] -77.6% | [18] -92.6% | [19] -69.9% | [20] -89.8%

COc1cc(-c2cc(-c3ccc(N(C)C)cc3)nc(N3CCC(O)CC3)c2C#N)cc(OC)c1OC
inactive: [3] 25.8% | [4] 41.4% | [8] 11.5% | [11] 33% | [16] 22.1%
active: [1] 3.6% | [2] -6.93% | [5] -27.9% | [6] -25% | [7] -36.3% | [9] -3.55% | [10] -17.2% | [12] 1.74% | [13] -45.3% | [14] -50.9% | [15] -5.34% | [17] -44.3% | [18] -0.969% | [19] -51.8% | [20] -69.3%

COc1ccc(-c2nc(/C=C3\SC(=NCc4ccccc4)NC3=O)c3ccccn23)cc1
inactive: [3] 20.4% | [12] 18.4% | [17] 17.5%
active: [1] -73.4% | [2] 5.75% | [4] -50.7% | [5] -54.6% | [6] -38.2% | [7] -36% | [8] -27.3% | [9] -96.3% | [10] -69.1% | [11] -88.6% | [13] -33.1% | [14] -13.9% | [15] -86.7% | [16] -37.4% | [18] -43.4% | [19] -17% | [20] -95.7%

O=C1c2cccnc2C(=O)c2c1c(C(=O)NCCCN1CCCCC1)c1ccccn21
active: [1] -36.1% | [2] -39.8% | [3] -35.9% | [4] -37.5% | [5] -69.9% | [6] -30.5% | [7] -51% | [8] -42.9% | [9] 5.99% | [10] -82.2% | [11] -94.4% | [12] -25.4% | [13] -92.6% | [14] -3.12% | [15] -39.5% | [16] -13% | [17] -13.6% | [18] -61.2% | [19] -82.8% | [20] -88.1%

CC(=O)n1nc(C(=O)OC(C)C)c2cc(C)c(C)cc21
inactive: [1] 95.2% | [2] 96.4% | [3] 101% | [4] 92.1% | [5] 98.7% | [6] 67.1% | [7] 88.8% | [8] 82.2% | [9] 80.9% | [10] 102% | [11] 105% | [12] 91.1% | [13] 95% | [14] 102% | [15] 118% | [16] 102% | [17] 89.8% | [18] 107% | [19] 92.3% | [20] 93.7%

O=C(O)CNC1=C(Cl)C(=O)c2ccccc2C1=O
inactive: [1] 88% | [2] 109% | [3] 103% | [4] 95.4% | [5] 102% | [6] 74.1% | [7] 78.8% | [8] 96.6% | [9] 101% | [10] 113% | [11] 112% | [12] 93.4% | [13] 118% | [14] 83% | [15] 128% | [16] 103% | [17] 92.1% | [18] 123% | [19] 91.1% | [20] 98.3%

CN1CCN(C(=O)c2ccc(NC(=O)Nc3ccc(-c4nc(N5CCOCC5)c5cccn5n4)cc3)cc2)CC1
active: [2] -6.51% | [3] -12% | [4] -13.5% | [5] 7.17% | [6] -28.6% | [8] 1.15% | [9] -20.1% | [10] -11.4% | [11] 7.11% | [13] -37% | [14] 2.25% | [15] -39.5% | [16] 4.85% | [17] -43.6% | [18] -40.1% | [19] -21.3% | [20] -22%
inactive: [1] 15.4% | [7] 12.4% | [12] 15.3%

CSc1nnc(-c2cnn3c2NC(c2ccccc2)C3)n1-c1ccc(C(F)(F)F)cc1 (stereo not given)
inactive: [1] 72.6% | [2] 73.5% | [3] 72.3% | [4] 61.1% | [5] 61.8% | [6] 64.3% | [7] 26.1% | [8] 45.5% | [9] 66.1% | [10] 63.9% | [11] 85.1% | [13] 69.8% | [14] 64.8% | [15] 79.1% | [16] 65.1% | [17] 32% | [18] 80.3% | [19] 51.4% | [20] 54.3%
active: [12] 3.03%
